± gives the standard deviation of the averaged measurements.
Tested on: AmpC beta-lactamase (E. coli)
Experiment: AmpC inhibition relative to DMSO; higher = more inhibition
Description: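 Aggregation counter-screen: inhibition of E. coli AmpC beta-lactamase (5 nM, nitrocefin substrate, 50 mM sodium phosphate pH 7.0, RT, 5 min) by KAT inhibitors at 4, 11, 33 and 100 uM, with or without 0.01% Triton X-100. Percent inhibition is relative to DMSO controls. Four technical replicates.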

[1] = 4 µM, detergent: 0.01% Triton X-100
[2] = 11 µM, detergent: 0.01% Triton X-100
[3] = 33 µM, detergent: 0.01% Triton X-100
[4] = 100 µM, detergent: 0.01% Triton X-100
[5] = 100 µM, detergent: no detergent

Row | SMILES | AmpC inhibition [1] [%] | AmpC inhibition (4 µM, detergent: no detergent) [%] | AmpC inhibition [2] [%] | AmpC inhibition (11 µM, detergent: no detergent) [%] | AmpC inhibition [3] [%] | AmpC inhibition (33 µM, detergent: no detergent) [%] | AmpC inhibition [4] [%] | AmpC inhibition [5] [%]
1 | CCCCCCCCCCCC1=C(O)C(=O)C=C(O)C1=O | 8.62 ± 5.2 | -3.71 ± 8 | 2.92 ± 1.7 | 17.5 ± 8.6 | 3.12 ± 4.7 | 60.9 ± 17 | 5.91 ± 2.8 | 92.1 ± 5.4
2 | C=C1C(=O)O[C@H](CCC)[C@H]1C(=O)O | 0.817 ± 3 | 2.33 ± 5.5 | 3.75 ± 2.7 | -0.423 ± 6.2 | 0.478 ± 2.6 | -0.772 ± 6.7 | 2.9 ± 2 | 0.697 ± 4.5
3 | CCCCCOc1ccc(/C=C\c2cccc(O)c2C(=O)O)cc1 | -1.02 ± 4.7 | -1.47 ± 3.3 | 7.71 ± 5.1 | 27.2 ± 7.2 | 5.08 ± 5.7 | 69 ± 16 | 14 ± 3 | 99.2 ± 1.4
4 | COc1cc(/C=C/C(=O)CC(=O)/C=C/c2ccc(O)c(OC)c2)ccc1O | 10.4 ± 4.2 | 5.89 ± 9 | 5.4 ± 4.4 | 39.2 ± 7.2 | -1.8 ± 2.5 | 71.1 ± 12 | -2.46 ± 13 | 67.3 ± 7.6
5 | O=C(NNS(=O)(=O)c1ccccc1F)c1cc(F)cc(-c2ccccn2)c1 | 10.7 ± 1.2 | 1.11 ± 11 | 5.78 ± 2.7 | 8.02 ± 4.7 | -0.0162 ± 1.5 | 4.81 ± 1.3 | 0.832 ± 4.9 | 5.91 ± 3.5
